AmpC inh detg – AmpC beta-lactamase inhibition with detergent present | P00811 | AmpC hydrolysis of nitrocefin, absorbance 480 nm, 0.01% Triton | Potency, µM (series often up to 114 µM), for inactives: top-dose activity change, negative = inhibition, actives largely listed as inhibitors | 370,000 compounds, 0.041% hits | AID 485294;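 note: 0% = no-compound wells and -100% = no-enzyme wells; nearly all actives have a fitted effect of over 25% in size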
Target sequence (P00811 whole entry, looked up): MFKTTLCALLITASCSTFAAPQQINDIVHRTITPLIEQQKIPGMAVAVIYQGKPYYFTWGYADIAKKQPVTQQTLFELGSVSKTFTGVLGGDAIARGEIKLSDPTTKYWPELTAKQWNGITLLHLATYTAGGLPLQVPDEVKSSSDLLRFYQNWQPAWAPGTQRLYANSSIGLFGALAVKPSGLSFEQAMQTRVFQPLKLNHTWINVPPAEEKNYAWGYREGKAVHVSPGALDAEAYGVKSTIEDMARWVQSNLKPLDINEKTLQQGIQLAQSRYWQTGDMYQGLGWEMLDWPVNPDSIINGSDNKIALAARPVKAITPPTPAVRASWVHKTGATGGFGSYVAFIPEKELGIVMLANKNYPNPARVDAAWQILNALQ
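20 mM phosphate pH 7.0 + 0.01% (detergent screen) or 0.0001% Triton X-100; 5.3 nM AmpC reagent; cpd preinc 15 min RT; nitrocefin (800 uM stock) to start; A480 q20 s × 4 min; Activity was normalised to no-enzyme and no-compound control wells.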
AmpC no deterg – blocks E. coli AmpC beta-lactamase in detergent-free assay; P00811; AmpC nitrocefin hydrolysis, absorbance 480 nm, 0.0001% Triton; AID 485341; 330,000 compounds, 0.52% hits; Potency, µM (top dose mostly 57.1 µM), for inactives: at the top dose activity change, negative = inhibition, usual class: inhibitors;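 note: plate controls were no compound for no effect and no enzyme for full effect; nearly all actives have a fitted effect of over 20% in size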
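AmpC (5.3 nM in the dispensed reagent) in 20 mM phosphate pH 7.0 with 0.01% (detergent screen) or 0.0001% Triton X-100 was preincubated with compounds for 15 min at room temperature. Nitrocefin was then added from an 800 uM solution, and hydrolysis was followed at 480 nm.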
SARS PLpro yeast – SARS-CoV PLP inhibition in yeast; S. cerevisiae expressing SARS-CoV PLpro, growth rescue; Potency, µM (titrated, usually from 32.9 µM), without a hit: at the highest dose activity, positive = growth rescue, actives largely listed as activators; 330,000 compounds, 0.19% hits; AID 485353; calls by dose curve; note: 0% is about no effect; nearly all actives have a fitted effect of over 55% in size
VACV Venus inh – vaccinia inhibition (Venus reporter); 330,000 compounds, 0.46% hits; AID 720580; Vaccinia virus Venus reporter expression, fluorescence; Potency, µM (titrated, usually from 36.5 µM), inactives show top-dose activity change, negative = inhibition, usual class: inhibitors; calls by dose curve; tested in A549 cells; note: % is set by controls: 0 for no effect and ±100 for the full control effect; nearly all actives have a fitted effect of over 30% in size
VACV mCherry inh – vaccinia inhibition (mCherry reporter); 310,000 compounds, 0.63% hits; AID 720579; Potency, µM (top dose mostly 36.5 µM), for the others: at the highest dose activity change, negative = inhibition, hits mostly inhibitors; Vaccinia virus mCherry reporter infection, fluorescence; calls by dose curve; tested in A549 cells; note: % is set by controls: 0 for no effect and ±100 for the full control effect; nearly all actives have a fitted effect of over 35% in size
An asterisk follows results filed as active; i = inactive; ? = inconclusive; . = not tested or not shown; ! = not active in a repeat; [ ] = dose if it differs, or a comment. Most compounds without a hit are left out; they make up all but 1.3% or so of the library. Unless noted, calls come from the whole dose curve; as a rule, active = well fitted curve in the direction sought with a large enough effect; inconclusive = small, poorly fitted or top-dose-only effect, or another doubt; inactive = no such curve, though single readings can be large; an effect the other way counts as inactive or inconclusive. Potency is the fitted concentration of half-maximal effect.

SMILES	AmpC inh detg	AmpC no deterg	SARS PLpro yeast	VACV Venus inh	VACV mCherry inh
CCN(CC)c1ccc(C2Nc3cccc4cccc(c34)N2)cc1	-5%	-15%	2%	-13%	i
COc1ccccc1C1CN(CC(=O)N2CCC(C(O)c3ccccn3)CC2)Cc2ccccc2O1 (configuration not stated)	.	.	.	-15%	-23%
O=C(/C=C/c1ccc(F)cc1)c1ccccc1Br	-10%	-22%	-94%	28µM*	?
Cc1cc(C(=O)CSc2nn(-c3ccccc3)c(=S)s2)c(C)n1Cc1ccco1	0%	28µM*	2%	.	.
C/C(CC(=O)N1CCN(C=O)CC1)=N\NC(=O)c1ccc([N+](=O)[O-])cc1	1%	-20%	1%	.	.
Cc1cc(NC(c2cccnc2)c2ccc3cccnc3c2O)no1 (configuration not stated)	-9%	-22%	7.1µM*	16µM*	.
S=C1NC2=C(CCC/C2=C\c2ccc(Cl)cc2)C(c2ccc(Cl)cc2)N1 (configuration not stated)	0%	-53%	-1%	-19%	?
COCC(=O)Nc1cc(C(=O)N2CC3CCCC2C3)c2c(c1)nc(-c1ccncc1)n2C (configuration not stated)	.	.	.	-6%	-2%
COc1cccc(/C=N/Nc2nc(Nc3ccc([N+](=O)[O-])cc3)nc(N3CCCC3)n2)c1O	0%	-20%	?	-28%	4µM*
O=C(Nc1cc(-c2ccccc2)[nH]n1)c1ccc(Cl)cc1	0%	7.1µM*!	0%	.	.
O=C(CSc1nc(O)cc(=O)n1-c1ccccc1)Nc1ccccn1	1%	11µM*	1%	2%	i
Cc1ccc2nc(CNC(=O)c3cc(NC(=O)c4ccccc4)cc4ncn(C5CCCC5)c34)cn2c1	.	.	.	-15%	i
COc1cc(/C=N\Nc2nncn2N)ccc1OC(C)=O	2%	-8%	21%	20µM*	16µM*
C/C(=N\NC(=O)c1cc2ccccc2cc1O)c1ccccn1	-2%	-52%	1%	-9%	?
O=C(O)CN(CC(=O)O)CC1=CC2C(=CC1=O)Oc1cc(O)c(CN(CC(=O)O)CC(=O)O)cc1C21OC(=O)c2ccccc21 (configuration not stated)	.	.	.	i	45%
COc1cccc(C(Nc2ccccc2)c2ccc3ccc(C)nc3c2O)c1 (configuration not stated)	.	.	.	?	7.1µM*
COCCNC(=O)c1cc(-c2cccs2)on1	?	6.3µM*	-4%	-28%	-2%
Cc1nc(SCC(=O)NC2CC2)c2c(C)c(C)sc2n1	4%	-6%	15%	-17%	-12%
S=c1[nH]c(-c2ccccc2)cn1/N=C/c1cccc2ccccc12	-1%	2.5µM*	4%	?	?
CC(Sc1ncnc2sccc12)C(=O)Nc1ccc(S(N)(=O)=O)cc1 (configuration not stated)	.	-25%	3%	?	11µM*
Cn1cccc1C(=S)N1CCOCC1	?	-23%	1%	0%	-13%
COC(=O)c1cc(CNC(=O)c2ccc3ncccc3c2)cc(NC(=O)c2ccccc2Cl)c1	.	.	.	-6%	-1%
Cc1ccccc1C(=O)NC(C)c1nnc2n1CCN(Cc1ccc(F)cc1)CC2 (configuration not stated)	.	.	.	1%	-2%
O=[N+]([O-])c1ccc(O)c(/C=N/Nc2ccc(Cl)nn2)c1	-7%	-13%	0%	?	1.1µM*
COc1ccccc1C(CNc1ccc(S(=O)(=O)N2CCCC2)cc1[N+](=O)[O-])N(C)C (configuration not stated)	4%	77%	9%	10µM*	8.9µM*
SMILES	AmpC inh detg	AmpC no deterg	SARS PLpro yeast	VACV Venus inh	VACV mCherry inh
Cc1noc(C)c1COc1ccc(C(=O)Nc2ccccc2)cc1	5%	-22%	1%	-9%	-15%
CCCc1cc(=O)[nH]c(SCC(=O)Nc2nc(-c3ccccc3)cs2)n1	2%	13µM*	0%	-3%	-4%
COc1ccc(N2CCN(C(=O)CCC(=O)N3CCOc4ccc(Cl)cc43)CC2)cc1	-11%	176%	-7%	?	14µM*
CCC(c1nnnn1Cc1ccccc1)N(Cc1ccccc1)Cc1cc2cc(C)ccc2[nH]c1=O (configuration not stated)	.	.	.	-20%	-21%
CCC(=O)N1CCc2cc(S(=O)(=O)CCC(=O)Nc3ccc(Cl)c(C(F)(F)F)c3)ccc21	-2%	.	.	7.9µM*	5µM*
CC(=O)Nc1ccc(S(=O)(=O)Nc2ccc(S(=O)(=O)N3CCCCCC3)cc2)cc1	-7%	20µM*	-5%	.	.
O=C1CC(C(=O)Nc2ccc(C(=O)N3CCOCC3)cc2)C2(CCCCC2)O1 (configuration not stated)	3%	5µM*	1%	-7%	.
C/C=C/C(=O)OCC(=O)Nc1ccc(OC)c(Cl)c1	-3%	-15%	-9%	10µM*	8.9µM*
CCOC(=O)c1cnc2nc(NCc3ccc(OCC)cc3)[nH]n2c1=O	11%	.	.	-12%[7.34 µM]	-7%[7.34 µM]
COCCCNC(=O)CC1Oc2ccccc2NC1=O (configuration not stated)	?	10µM*	2%	2%	i
Cc1cccc(NC(c2ccc(O)cc2)c2ccc3ccc(C)nc3c2O)n1 (configuration not stated)	6%	-24%	-2%	.	.
Cc1ccc(S(=O)(=O)N2CCOCC2)cc1NC(=O)Cn1nnc(-c2ccccc2)n1	.	.	.	-24%	i
CC1CCC(NC(=O)C2(C)CCC(=O)N2Cc2cccnc2)CC1 (configuration not stated)	?	45µM*	0%	-5%	-13%
Cc1nn(Cc2cccc(F)c2)c(C)c1NC(=O)c1ccc(COc2ccccc2Cl)cc1	3%	38%	1%	13µM*	11µM*
COc1cc(=O)n2c(c1C(=O)N(C)Cc1nonc1C)CCN(Cc1cccc3ccccc13)CC2	.	.	.	2%	-16%
CC(=NNC(=S)N1CCCCC1)c1cccc(C)n1	.	.	.	?	0.32µM*
CCOC(=O)C1CCCN(S(=O)(=O)c2ccc(Cl)nc2)C1 (configuration not stated)	?	-4%	4%	?	14µM*
O=c1cc(CO)oc(C(Nc2ccccn2)c2ccsc2)c1O (configuration not stated)	2%	-15%	-1%	.	.
Cc1ccn2c(C(=O)CSc3ccccc3Cl)c(C)nc2c1	2%	0.32µM*	-2%	3%	.
CC(C)C[C@H]1CN(CCCC[C@H]2CNC(=O)C(=O)N2CCc2ccc(O)cc2)C(=O)C(=O)N1CCc1ccccc1	.	.	.	1%	-10%
Cc1sc2ccccc2[n+]1CCCC[n+]1c(C)sc2ccccc21	.	.	.	?	2.8µM*
COc1cccc(OC)c1Nc1nc(C)nc2c1nnn2Cc1ccccc1Cl	3%	-4%	-2%	6%	1%
COc1cc(=O)n2c(c1C(=O)NC(C)c1ccco1)CCN(C(=O)c1cc(C)cc(C)c1)CC2 (configuration not stated)	.	.	.	-12%	-16%
COc1ccc(NC(=O)c2cc([N+](=O)[O-])ccc2O)cc1	1%	-28%	-6%	?	6.3µM*
